Source: PubChem BioAssay (NCATS)
Results filed as inconclusive are left out. A call without a number means that no potency is given here. Calls of active or inactive are those of the source. The call rests on the fitted dose curve; in most records, active means well fitted inhibition curve with a large enough effect; inconclusive means small, poorly fitted or top-dose-only effect, or effect the other way; inactive means flat fitted curve, though single readings scatter.

assay: qHTS for Inhibitors of Plasmodium falciparum (CP250) proliferation (AID 504320); details: P. falciparum CP250 in erythrocytes, SYBR Green DNA, 72 h; series mostly up to 6.7 µM
From the text: Plasmodium falciparum is a virulent malarial parasite that kills 1-2 million people worldwide each year. Malaria not only inflicts tremendous suffering and morbidity on the human population, but has dramatically influenced the course of civilization with profound sociological and economic implications (Shah, S. 2010). Transmitted by mosquitoes, the sporozoite form of the parasite enters the blood stream to infect hepatocytes, where they become merozoites that infect red blood cells (erythrocytes). Within erythrocytes, merozoites begin a […] cycle of growth and division, after which the parasite is released to infect new red blood cells. Gametocytes, which form within erythrocytes as well, circulate in the bloodstream and are ingested by the mosquito, thereby completing the life cycle (see CDC website). To profile malarial lines for differential chemical responses and to identify inhibitors of malarial growth, an assay that measures P. falciparum growth and replication within erythrocytes was employed. This assay uses a DNA binding fluorescent dye (SYBR Green) to detect parasite DNA following cell lysis. Because mature erythrocytes lack DNA, only Plasmodium-derived DNA is detected. The P. falciparum line cp250, derived from a malarial isolate from Cambodia, (Mu, J., et al. 2010) was added to the panel of lines, Dd2, HB3, 7G8 and GB4 in this study. Laboratory of Assay Development and Screening Technology [ADST] and NIH Chemical Genomics Center [NCGC] Boston University, Chemistry Department, Center for Chemical Methodology and Library Development [CMLD-BU] NIH National Institute of Allergy and Infectious Diseases [NIAID]
ADST Assay Protocol Summary: The 1536-well SYBR Green viability assay was based on the method of Bennett et al (2004) and described previously in 1536-well format (Yuan J., et al. 2009). For screening 3 ul culture medium was dispensed into 1536 well black clear bottom plates (Aurora Biotechnologies) using a Multidrop Combi (Thermo Fisher Scientific Inc.), 23 nL compounds in DMSO were added by a pin transfer (Cleveland, P.H. and Koutz, P.J, 2005) using a pin tool-based delivery system (Kalypsys), and 5 ul of erythrocytes infected with P. falciparum one of five lines (cp250, Dd2, HB3, 7G8 or GB4, 0.3% parasitemia, 2.5% hematocrit final concentration) were added. The plates were incubated at 37C in a humidified incubator in 5% CO2 for 72 h, and 2 ul lysis buffer (20 mM Tris HCl, 10 mM EDTA, 0.16% saponin, 1.6% triton X, 10X SYBR Green I (supplied as 10,000X final concentration by Invitrogen) was added to each well. The plates were mixed for 25 sec with gentle shaking and incubated overnight at room temperature in the dark. The following morning, fluorescence intensity at 485(14) nm excitation and 535(25) nm emission wavelengths was measured on an EnVision (Perkin Elmer) plate reader. Plate reads were normalized relative to the control inhibitor (0.29 uM artemisinin) and vehicle (DMSO) wells present on each plate and then corrected by an algorithm using vehicle-only control plates at the beginning and end of the compound plate stack. References Shah, S. (2010). The Fever: how malaria has ruled humankind for 500,000 years. New York, Sarah Crichton Books. CDC web site, http://www.cdc.gov/malaria/about/biology/index.html Mu, J., Myers, R.A., Jiang, H., Liu, S., Ricklefs, S., Waisberg, M., Chotivanich, K., Wilairatana, P., Krudsood, S., White, N.J., et Plasmodium falciparum genome-wide scans for positive selection, recombination hot spots and resistance to antimalarial drugs Nature Genetics 2010, 42, pp 268-271 Bennett TN, Paguio, M., Gligorijevic, B., Seudieu, C., Kosar, A. D., Davidson, E., and Roepe, P. D. Novel, rapid, and inexpensive cell-based quantification of antimalarial drug efficacy Antimicrobial Agents Chemother. 2004, 48(5): pp 1807-10 Yuan J, Johnson RL, Huang RL, Wichterman J, Jiang HY, Hayton K, Fidock DA, Wellems TE, Inglese J, Austin CP, Su XZ. […]
Potency means the concentration at half of the fitted maximal effect.

| Structure (SMILES) | Potency |
| --- | --- |
| CCN1C(=O)N[C@@H](c2ccco2)C(C(=O)OC)=C1C | inactive |
| COC(=O)C1=C(C(=O)OC)[C@@H]2N(C)c3ccccc3[C@@]23C[C@@H](C(=O)OC)N(C(=O)CC(C)C)C3=N1 | inactive |
| COC/C=C/C1=CC2=CC(=O)C(C)(OC(=O)c3cnc4ccccc4n3)C(=O)C2=CN1Cc1ccc(OC)cc1 (stereo not given) | inactive |
| COCCN1C(=O)N[C@@H](c2cccs2)C(C(C)=O)=C1C | inactive |
| COC(=O)[C@@H]1[C@@H](C)N(Cc2ccccc2)C(=O)N[C@H]1c1ccccc1 | inactive |
| COC(=O)C1=C(C(=O)OC)[C@@H]2N(Cc3ccccc3)c3ccccc3[C@@]23C[C@@H](C(=O)OC)N(C(C)=O)C3=N1 | inactive |
| CCN1C(=O)N[C@@H](c2cccc(C(F)(F)F)c2)[C@@H](C(=O)OC)[C@H]1C | inactive |
| CCN1C(=O)N[C@@H](c2ccccc2)[C@H](C(C)=O)[C@H]1C | inactive |
| COC(=O)CCCC1=CC2=C(c3ccccc3)C(=O)C(C)(OC(=O)C3CCCC3)C(=O)C2=CN1CC1CC1 (stereo not given) | inactive |
| CCCCc1nc2c(c3c1C[C@H](C)OC3)CN(C(=O)NCc1ccco1)CC2 | inactive |
| C=CCN1C=C2C(=O)C(C)(OC(=O)C3CCCC3)C(=O)C(c3ccccc3)=C2C=C1CCCC(=O)OC (stereo not given) | inactive |
| COC(=O)CCC(=O)OC1(C)C(=O)C=C2C=C(C3CC3)N(Cc3ccccc3)C=C2C1=O (stereo not given) | inactive |
| CC(=O)Nc1ccc(S(=O)(=O)N2CCc3nc(COc4ccccc4)c4c(c3C2)CO[C@@H](C)C4)cc1 | inactive |
| CC[C@@H](C)CN1C(=O)N[C@@H](CCc2ccccc2)C(C(C)=O)=C1C | inactive |
| CCN1C(=O)N[C@@H](c2ccc(Br)cc2)C(C(C)=O)=C1C | inactive |
| COCC(=O)N1CCc2nc(-c3ccc(OC)cc3C)c3c(c2C1)CO[C@@H](c1ccccc1)C3 | inactive |
| CCCCC1=CC2=CC(=O)C(C)(OC(=O)CC)C(=O)C2=CN1CCCOC(C)C (stereo not given) | inactive |
| CC1(OC(=O)C2CCCC2)C(=O)C=C2C=C(c3ccsc3)N(CCCCO)C=C2C1=O (stereo not given) | inactive |
| CC1(C)O[C@@H](C(O)(c2cc(F)c(F)c(F)c2)c2cc(F)c(F)c(F)c2)[C@H](C(O)(c2cc(F)c(F)c(F)c2)c2cc(F)c(F)c(F)c2)O1 | 849 nM (active) |
| COC(=O)CCC(=O)OC1(C)C(=O)C2=CN(Cc3ccc4c(c3)OCO4)C(c3ccc(OC)cc3)=CC2=C(Br)C1=O (stereo not given) | inactive |

| Structure (SMILES) | Potency |
| --- | --- |
| CCCCC1=CC2=CC(=O)C(C)(OC(=O)CC)C(=O)C2=CN1c1cccc(C#N)c1 (stereo not given) | inactive |
| COCCN1C(=O)N[C@@H](c2ccco2)C(C(=O)OC)=C1C | inactive |
| C=C(C(C)=O)C(O)C=Cc1ccco1 (stereo not given) | inactive |
| C[C@H]1Cc2c(-c3ccccc3)nc3c(c2CO1)CN(C(=O)c1ccco1)CC3 | inactive |
| CCC(=O)OC1(C)C(=O)C=C2C=C(CCCCNC(=O)OC(C)(C)C)OC=C2C1=O (stereo not given) | inactive |
| CCN1C(=O)N[C@@H](c2cccc(C(F)(F)F)c2)C(C(C)=O)=C1C | inactive |
| COC(=O)[C@@H]1[C@H](CCc2ccccc2)NC(=O)N(Cc2ccccc2)[C@H]1C | inactive |
| C=CCOC(=O)N[C@H](C(C(=O)OC)=C(C)NCc1ccccc1)c1cccc(F)c1 | inactive |
| C[C@H]1Cc2c(-c3ccccc3)nc3c(c2CO1)CN(S(=O)(=O)c1ccc(C#N)cc1)CC3 | inactive |
| COC(=O)C1=C(C(=O)OC)[C@@H]2N(C)c3ccc(OC)cc3[C@@]23C[C@@H](C(=O)OC)N(C(=O)c2ccc(Br)cc2)C3=N1 | inactive |
| COC(=O)CC1c2ccccc2C=C(C)N1C(=O)OC (stereo not given) | inactive |
| CCN1C(=O)N[C@@H](CCc2ccccc2)C(C(=O)OC)=C1C | inactive |
| C=CCN1C=C2C(=O)C(C)(OC(=O)CCC(=O)OC)C(=O)C=C2C=C1C1CC1 (stereo not given) | inactive |
| COC(=O)CCCC1=CC2=C(c3ccccc3)C(=O)C(C)(OC(=O)C3CCCC3)C(=O)C2=CN1C1CC1 (stereo not given) | inactive |
| CCOC(=O)CN1C(=O)N[C@@H](c2cccc(F)c2)C(C(=O)OC)=C1C | inactive |
| CC#CCN1c2ccccc2[C@]23C[C@@H](C(=O)OC)N(S(=O)(=O)c4cccs4)C2=NC(C(=O)OC)=C(C(=O)OC)[C@H]13 | inactive |
| CCN1C(=O)N[C@@H](c2ccccc2)C(C(=O)OC)=C1C | inactive |
| CC1(OC(=O)CCc2ccccc2)C(=O)C=C2C=C(c3ccc(C#N)cc3)N(CCN3CCOCC3)C=C2C1=O (stereo not given) | inactive |
| C=CCOC(=O)N[C@@H](c1ccc(Br)cc1)C(C(C)=O)C(C)=O | inactive |
| COCCN1C(=O)N[C@@H](c2cccc(C(F)(F)F)c2)[C@@H](C(=O)OC)[C@H]1C | inactive |
